# Data published in PubChem BioAssay AID1159580 (chemical genetic matrix, 2015).
# Out of some 5,500 compounds screened, about 2,000 (36%) were called active. Not shown: some 18% with an inconclusive outcome. This is one part of the list. Values without a mark were called inactive. Rule as the data show it: active = normalized growth mostly below about 0.91 (no sharp cut-off); inconclusive = no clear call, values can overlap the other calls; inactive = mostly above about 0.92.
# Assay: chemical genetic growth profiling, strain panel (AID 1159580);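 also: tested at 20 µM; growth read once vehicle control cultures reached saturation at 30 °C; 1 = growth at the plate median or of vehicle wells; lower values mean less growth of the strain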
# Conditions: growth OD
smiles,measurement,setting,value
COc1cc(C/C=C/c2ccccc2)c(OC)cc1O,normalized growth,"S. cerevisiae deletion strains, locus YJR066W, strain TOR1, stronger effect = lower value",0.989
same,normalized growth,"S. cerevisiae deletion strains, locus YJR075W, strain HOC1, stronger effect = lower value",0.935
same,normalized growth,"S. cerevisiae deletion strains, locus YKL009W, strain mrt4, stronger effect = lower value",1.01
same,normalized growth,"S. cerevisiae deletion strains, locus YKL068W, stronger effect = lower value",0.954
same,normalized growth,"S. cerevisiae deletion strains, locus YKL085W, strain MDH1 (second series), stronger effect = lower value",0.965
same,normalized growth,"S. cerevisiae deletion strains, locus YKL085W, strain MDH1, stronger effect = lower value",0.965
same,normalized growth,"S. cerevisiae deletion strains, locus YKL160W, strain elf1, stronger effect = lower value",0.95
same,normalized growth,"S. cerevisiae deletion strains, locus YKR001C, strain vps1, stronger effect = lower value",0.969
same,normalized growth,"S. cerevisiae deletion strains, locus YKR026C, strain gcn3, stronger effect = lower value",0.956
same,normalized growth,"S. cerevisiae deletion strains, locus YKR091W, strain srl3, stronger effect = lower value",0.954
same,normalized growth,"S. cerevisiae deletion strains, locus YLL001W, strain dnm1, stronger effect = lower value",0.926
same,normalized growth,"S. cerevisiae deletion strains, locus YLL026W, stronger effect = lower value",0.962
same,normalized growth,"S. cerevisiae deletion strains, locus YLL041C, strain sdh2, stronger effect = lower value",0.949
same,normalized growth,"S. cerevisiae deletion strains, locus YLR027C, strain aat2, stronger effect = lower value",0.942
same,normalized growth,"S. cerevisiae deletion strains, locus YLR039C, strain RIC1, stronger effect = lower value",0.91
same,normalized growth,"S. cerevisiae deletion strains, locus YLR058C, strain SHM2, stronger effect = lower value",0.987
same,normalized growth,"S. cerevisiae deletion strains, locus YLR102C, strain apc9, stronger effect = lower value",0.964
same,normalized growth,"S. cerevisiae deletion strains, locus YLR113W, strain HOG1, stronger effect = lower value",1.01
same,normalized growth,"S. cerevisiae deletion strains, locus YLR221C, strain rsa3, stronger effect = lower value",1
same,normalized growth,"S. cerevisiae deletion strains, locus YLR258W, strain gsy2, stronger effect = lower value",0.943
same,normalized growth,"S. cerevisiae deletion strains, locus YLR262C, strain YPT6 (second series), stronger effect = lower value",0.95
same,normalized growth,"S. cerevisiae deletion strains, locus YLR262C, strain YPT6, stronger effect = lower value",0.967
same,normalized growth,"S. cerevisiae deletion strains, locus YLR268W, strain sec22, stronger effect = lower value",1
same,normalized growth,"S. cerevisiae deletion strains, locus YLR320W, strain mms22, stronger effect = lower value",0.982
same,normalized growth,"S. cerevisiae deletion strains, locus YLR330W, strain CHS5, stronger effect = lower value",0.964
same,normalized growth,"S. cerevisiae deletion strains, locus YLR342W, strain FKS1 (second series), stronger effect = lower value",1.05
same,normalized growth,"S. cerevisiae deletion strains, locus YLR342W, strain FKS1, stronger effect = lower value",0.949
same,normalized growth,"S. cerevisiae deletion strains, locus YLR357W, strain rsc2, stronger effect = lower value",0.883
same,normalized growth,"S. cerevisiae deletion strains, locus YLR370C, strain arc18, stronger effect = lower value",0.965
same,normalized growth,"S. cerevisiae deletion strains, locus YLR371W, strain rom2, stronger effect = lower value",0.849 (active)
same,normalized growth,"S. cerevisiae deletion strains, locus YLR384C, strain iki3, stronger effect = lower value",0.98
same,normalized growth,"S. cerevisiae deletion strains, locus YLR418C, strain cdc73, stronger effect = lower value",0.883
same,normalized growth,"S. cerevisiae deletion strains, locus YML016C, strain PPZ1, stronger effect = lower value",0.963
same,normalized growth,"S. cerevisiae deletion strains, locus YML032C, strain rad52, stronger effect = lower value",1.02
same,normalized growth,"S. cerevisiae deletion strains, locus YML120C, strain ndi1, stronger effect = lower value",0.922
same,normalized growth,"S. cerevisiae deletion strains, locus YML124C, strain tub3, stronger effect = lower value",0.941
same,normalized growth,"S. cerevisiae deletion strains, locus YMR058W, strain fet3, stronger effect = lower value",0.923
same,normalized growth,"S. cerevisiae deletion strains, locus YMR078C, strain ctf18, stronger effect = lower value",0.956
same,normalized growth,"S. cerevisiae deletion strains, locus YMR125W, strain sto1, stronger effect = lower value",0.898
same,normalized growth,"S. cerevisiae deletion strains, locus YMR129W, stronger effect = lower value",0.96
same,normalized growth,"S. cerevisiae deletion strains, locus YMR205C, strain PFK2, stronger effect = lower value",0.914
same,normalized growth,"S. cerevisiae deletion strains, locus YMR223W, strain ubp8, stronger effect = lower value",0.983
same,normalized growth,"S. cerevisiae deletion strains, locus YMR231W, strain pep5, stronger effect = lower value",0.978
same,normalized growth,"S. cerevisiae deletion strains, locus YMR307W, strain GAS1, stronger effect = lower value",1.04
same,normalized growth,"S. cerevisiae deletion strains, locus YNL067W, strain RPL9B, stronger effect = lower value",0.966
same,normalized growth,"S. cerevisiae deletion strains, locus YNL071W, strain lat1, stronger effect = lower value",0.866 (active)
same,normalized growth,"S. cerevisiae deletion strains, locus YNL128W, strain TEP1, stronger effect = lower value",0.944
same,normalized growth,"S. cerevisiae deletion strains, locus YNL183C, strain NPR1, stronger effect = lower value",1
same,normalized growth,"S. cerevisiae deletion strains, locus YNL209W, strain ssb2, stronger effect = lower value",0.97
same,normalized growth,"S. cerevisiae deletion strains, locus YNL233W, strain BNI4, stronger effect = lower value",0.945
same,normalized growth,"S. cerevisiae deletion strains, locus YNL248C, strain rpa49, stronger effect = lower value",0.95
same,normalized growth,"S. cerevisiae deletion strains, locus YNL250W, strain rad50, stronger effect = lower value",0.898 (active)
same,normalized growth,"S. cerevisiae deletion strains, locus YNL271C, strain bni1, stronger effect = lower value",0.926
same,normalized growth,"S. cerevisiae deletion strains, locus YNL298W, strain CLA4, stronger effect = lower value",0.986
same,normalized growth,"S. cerevisiae deletion strains, locus YNL307C, strain MCK1, stronger effect = lower value",0.955
same,normalized growth,"S. cerevisiae deletion strains, locus YNL322C, strain KRE1 (second series), stronger effect = lower value",0.969
same,normalized growth,"S. cerevisiae deletion strains, locus YNL322C, strain KRE1, stronger effect = lower value",0.962
same,normalized growth,"S. cerevisiae deletion strains, locus YNR049C, strain mso1, stronger effect = lower value",0.962
same,normalized growth,"S. cerevisiae deletion strains, locus YNR052C, strain pop2, stronger effect = lower value",0.969
same,normalized growth,"S. cerevisiae deletion strains, locus YOL006C, strain TOP1, stronger effect = lower value",1.23
same,normalized growth,"S. cerevisiae deletion strains, locus YOL012C, strain htz1",0.65
same,normalized growth,"S. cerevisiae deletion strains, locus YOL147C, strain pex11, stronger effect = lower value",0.963
same,normalized growth,"S. cerevisiae deletion strains, locus YOR001W, strain rrp6, stronger effect = lower value",0.982
same,normalized growth,"S. cerevisiae deletion strains, locus YOR061W, strain CKA2, stronger effect = lower value",0.965
same,normalized growth,"S. cerevisiae deletion strains, locus YOR069W, strain VPS5, stronger effect = lower value",0.955
same,normalized growth,"S. cerevisiae deletion strains, locus YOR070C, strain gyp1, stronger effect = lower value",0.981
same,normalized growth,"S. cerevisiae deletion strains, locus YOR080W, strain dia2, stronger effect = lower value",0.959
same,normalized growth,"S. cerevisiae deletion strains, locus YOR083W, strain WHI5, stronger effect = lower value",0.934
same,normalized growth,"S. cerevisiae deletion strains, locus YOR106W, strain vam3, stronger effect = lower value",0.882
same,normalized growth,"S. cerevisiae deletion strains, locus YOR136W, strain idh2, stronger effect = lower value",0.963
same,normalized growth,"S. cerevisiae deletion strains, locus YOR144C, strain elg1, stronger effect = lower value",0.971
same,normalized growth,"S. cerevisiae deletion strains, locus YOR184W, strain ser1, stronger effect = lower value",1.08
same,normalized growth,"S. cerevisiae deletion strains, locus YOR231W, strain MKK1, stronger effect = lower value",1.07
same,normalized growth,"S. cerevisiae deletion strains, locus YOR265W, strain rbl2, stronger effect = lower value",0.955
same,normalized growth,"S. cerevisiae deletion strains, locus YOR270C, strain vph1, stronger effect = lower value",0.924
same,normalized growth,"S. cerevisiae deletion strains, locus YOR290C, strain snf2, stronger effect = lower value",0.902
same,normalized growth,"S. cerevisiae deletion strains, locus YOR316C, strain cot1, stronger effect = lower value",0.95
same,normalized growth,"S. cerevisiae deletion strains, locus YPL051W, strain arl3, stronger effect = lower value",0.937
same,normalized growth,"S. cerevisiae deletion strains, locus YPL055C, strain LGE1, stronger effect = lower value",1.01
same,normalized growth,"S. cerevisiae deletion strains, locus YPL078C, strain atp4, stronger effect = lower value",0.916
same,normalized growth,"S. cerevisiae deletion strains, locus YPL106C, strain sse1, stronger effect = lower value",0.847 (active)
same,normalized growth,"S. cerevisiae deletion strains, locus YPL240C, strain hsp82, stronger effect = lower value",0.963
same,normalized growth,"S. cerevisiae deletion strains, locus YPL256C, strain CLN2, stronger effect = lower value",1.03
same,normalized growth,"S. cerevisiae deletion strains, locus YPR119W, strain clb2, stronger effect = lower value",0.946
same,normalized growth,"S. cerevisiae deletion strains, locus YPR141C, strain kar3, stronger effect = lower value",0.914 (active)
same,normalized growth,"S. cerevisiae deletion strains, locus YPR163C, strain tif3, stronger effect = lower value",0.98
same,normalized growth,"S. cerevisiae deletion strains, locus YPR167C, strain met16, stronger effect = lower value",0.959
same,normalized growth,"S. cerevisiae deletion strains, strain wtn01, stronger effect = lower value",1.02
same,normalized growth,"S. cerevisiae strains, strain wild type, stronger effect = lower value",0.98
